# Measurements taken from PubChem BioAssay (NCATS).
# Inconclusive results are not listed. A call without a number means that no potency is given here. Active and inactive are the calls of the source. Unless noted, the call rests on the fitted dose curve; in most records, active means well fitted curve in the direction sought with a large enough effect; inconclusive means small, poorly fitted or top-dose-only effect, or another doubt; inactive means no such curve, though single readings can be large; an effect the other way counts as inactive or inconclusive.
# Experiments:
# [1] = biological target: M-phase phosphoprotein 8 (Homo sapiens) (UniProt Q99549); test: qHTS Validation Assay for Inhibitors for MPP8 Chromodomain Interactions with Methylated Histone Tails (AID 488949);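 further: AlphaScreen signal from MPP8 chromodomain bound to biotinylated H3K9me3 peptide; top concentration of the series differs between compounds; nearly all actives have a fitted effect of over 55% in size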
# Sequence of M-phase phosphoprotein 8 (Homo sapiens) (Q99549 whole entry, looked up): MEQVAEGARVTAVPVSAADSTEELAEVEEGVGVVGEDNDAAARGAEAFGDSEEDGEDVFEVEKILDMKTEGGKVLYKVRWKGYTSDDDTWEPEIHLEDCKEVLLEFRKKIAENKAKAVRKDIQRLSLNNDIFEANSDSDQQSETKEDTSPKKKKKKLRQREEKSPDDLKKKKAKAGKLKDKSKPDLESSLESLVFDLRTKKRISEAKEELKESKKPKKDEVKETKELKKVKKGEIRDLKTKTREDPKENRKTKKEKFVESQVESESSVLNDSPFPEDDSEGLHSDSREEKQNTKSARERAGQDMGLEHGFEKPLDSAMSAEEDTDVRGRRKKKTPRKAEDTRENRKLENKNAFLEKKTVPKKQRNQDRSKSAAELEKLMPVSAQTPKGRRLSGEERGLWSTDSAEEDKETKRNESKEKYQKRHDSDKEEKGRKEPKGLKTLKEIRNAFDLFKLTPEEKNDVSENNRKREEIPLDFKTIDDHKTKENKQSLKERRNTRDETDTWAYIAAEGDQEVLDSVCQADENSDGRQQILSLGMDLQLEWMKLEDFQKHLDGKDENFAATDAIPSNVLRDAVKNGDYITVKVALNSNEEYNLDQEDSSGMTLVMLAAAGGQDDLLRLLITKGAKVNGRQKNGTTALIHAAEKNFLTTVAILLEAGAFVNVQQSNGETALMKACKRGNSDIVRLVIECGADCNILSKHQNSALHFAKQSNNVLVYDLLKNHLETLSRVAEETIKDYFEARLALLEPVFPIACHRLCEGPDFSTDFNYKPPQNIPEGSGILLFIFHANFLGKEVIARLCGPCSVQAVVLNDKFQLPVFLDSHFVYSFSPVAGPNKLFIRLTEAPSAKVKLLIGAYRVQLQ
# In short: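 MPP8 (50 nM) was preincubated with biotinylated H3(1-18)K9me3 peptide (50 nM) in PBS pH 7.4, 0.01% Tween-20 for 30 min at room temperature, then with compounds for 30 min; binding was detected by AlphaScreen.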
# [2] = biological target: Methanococcus maripaludis chaperonin (MmCpn) (UniProt Q6LX38); test: High-Throughput Screening for Modulators of Cytosolic Chaperonin Activity: MmCpn Primary Screen (AID 488978);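 further: 50 nM MmCpn enzyme hydrolysing 30 µM ATP at 37 °C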
# Sequence of Methanococcus maripaludis chaperonin (MmCpn) (Q6LX38 1-543): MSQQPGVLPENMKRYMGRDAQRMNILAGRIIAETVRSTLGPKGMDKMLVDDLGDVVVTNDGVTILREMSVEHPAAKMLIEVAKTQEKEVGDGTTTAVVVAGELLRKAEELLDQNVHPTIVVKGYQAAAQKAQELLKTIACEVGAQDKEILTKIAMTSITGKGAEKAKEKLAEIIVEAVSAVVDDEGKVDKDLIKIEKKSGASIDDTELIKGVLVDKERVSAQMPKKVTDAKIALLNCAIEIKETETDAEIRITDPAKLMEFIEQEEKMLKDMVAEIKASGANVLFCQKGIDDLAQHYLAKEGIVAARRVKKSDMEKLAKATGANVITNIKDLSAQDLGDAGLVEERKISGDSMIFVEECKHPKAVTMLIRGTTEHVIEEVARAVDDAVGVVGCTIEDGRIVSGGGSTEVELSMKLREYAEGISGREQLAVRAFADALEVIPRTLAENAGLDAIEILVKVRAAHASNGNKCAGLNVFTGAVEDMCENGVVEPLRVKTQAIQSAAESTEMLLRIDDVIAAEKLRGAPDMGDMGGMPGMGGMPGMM
# In short: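 MmCpn (50 nM final) was preincubated with compound 5 min at RT, then 30 uM ATP (final) was added and the reaction ran 10 min at 37C. ADP produced was detected by Transcreener HTRF (ex 320 nm; em 590/665 nm).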
# [3] = biological target: Transient receptor potential cation channel subfamily V member 1 (Homo sapiens) (UniProt Q8NER1); test: HTS Assay for Compounds that Act as Enhancers of the Vanilloid Receptor 1 (AID 488979)
# In short: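 TRPV1 cells loaded with Fluo-8 calcium dye; compound added and Ca2+ signal (ex 480/em 520 nm) followed 3 min, then capsaicin at EC20 added and read 2 more min to detect enhancement.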
# [4] = biological target: Thyrotropin receptor (Homo sapiens) (UniProt P16473); test: qHTS Assay for Antagonists of the Thyroid Stimulating Hormone Receptor (AID 488980); further: series mostly up to about 58 µM
# Sequence of Thyrotropin receptor (Homo sapiens) (P16473 whole entry, looked up): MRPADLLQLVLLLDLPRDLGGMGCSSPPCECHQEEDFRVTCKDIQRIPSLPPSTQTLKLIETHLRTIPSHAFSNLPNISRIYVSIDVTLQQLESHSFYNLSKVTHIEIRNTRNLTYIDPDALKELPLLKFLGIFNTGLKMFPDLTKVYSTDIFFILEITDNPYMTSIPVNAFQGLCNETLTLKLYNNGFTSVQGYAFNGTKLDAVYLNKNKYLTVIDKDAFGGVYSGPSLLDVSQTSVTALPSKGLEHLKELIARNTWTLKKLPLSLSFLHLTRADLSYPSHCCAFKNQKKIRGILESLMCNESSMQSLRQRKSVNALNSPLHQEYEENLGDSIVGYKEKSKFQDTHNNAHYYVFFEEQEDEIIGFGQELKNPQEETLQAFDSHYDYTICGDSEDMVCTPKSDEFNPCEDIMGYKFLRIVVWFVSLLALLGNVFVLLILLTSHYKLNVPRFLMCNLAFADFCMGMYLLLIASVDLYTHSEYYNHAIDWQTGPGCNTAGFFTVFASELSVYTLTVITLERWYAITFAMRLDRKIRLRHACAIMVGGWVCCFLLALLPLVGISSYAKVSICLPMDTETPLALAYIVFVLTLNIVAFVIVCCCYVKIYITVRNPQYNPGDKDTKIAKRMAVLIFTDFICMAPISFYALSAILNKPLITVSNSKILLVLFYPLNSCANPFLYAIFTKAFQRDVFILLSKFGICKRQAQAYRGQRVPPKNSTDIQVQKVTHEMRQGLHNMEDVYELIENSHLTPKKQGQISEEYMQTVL
# In short: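 HEK293 cells transfected with human TSHR, suspended in HEPES-buffered HBSS with 70 uM RO 20-1724, were treated with compounds plus TSH at EC80 (4 nM final). cAMP was measured by competitive HTRF (cryptate anti-cAMP antibody, cAMP-d2 acceptor).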
# [5] = biological target: D(1A) dopamine receptor (Homo sapiens) (UniProt P21728); test: HTS Assay for Allosteric Agonists of the Human D1 Dopamine Receptor: Primary Screen for Agonists (AID 488981)
# In short: (§1)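 Tetracycline-induced HEK293 Trex D1 cells with forced coupling to calcium, loaded with no-wash calcium dye; kinetic fluorescence read 180 s after compound addition for agonism, then a further 180 s after an EC20 dopamine challenge for potentiation.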
# [6] = biological target: D(1A) dopamine receptor (Homo sapiens) (UniProt P21728); test: HTS Assay for Allosteric Agonists of the Human D1 Dopamine Receptor: Primary Screen for Potentiators (AID 488982)
# In short: as §1
# [7] = biological target: D(1A) dopamine receptor (Homo sapiens) (UniProt P21728); test: HTS Assay for Allosteric Agonists of the Human D1 Dopamine Receptor: Primary Screen for Antagonists (AID 488983);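 further: calcium flux response to an EC80 dopamine challenge measured with no-wash dye; nearly all actives have a fitted effect of over 65% in size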
# In short: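 In this primary screen, compounds are applied to calcium-dye-loaded HEK293 T-REx cells with force-coupled D1 expression induced overnight at 30 C. An EC80 of dopamine follows the 180 s compound phase, and calcium is monitored for a further 180 s.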
# [8] = biological target: Thyrotropin-releasing hormone receptor (Homo sapiens) (UniProt P34981); test: qHTS for Small Molecule Agonists and Allosteric Enhancers of Human TRH Receptor: Validation Screen for Agonists (AID 493127;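 active means calcium activation more than 3 SD above the typical response in the agonist read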;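 further: intracellular calcium rise by fluo-8 fluorescence before TRH EC20 addition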); details: TRH receptor agonist cell assay; at 2 µM; stronger effect = higher value
# Sequence of Thyrotropin-releasing hormone receptor (Homo sapiens) (P34981 whole entry, looked up): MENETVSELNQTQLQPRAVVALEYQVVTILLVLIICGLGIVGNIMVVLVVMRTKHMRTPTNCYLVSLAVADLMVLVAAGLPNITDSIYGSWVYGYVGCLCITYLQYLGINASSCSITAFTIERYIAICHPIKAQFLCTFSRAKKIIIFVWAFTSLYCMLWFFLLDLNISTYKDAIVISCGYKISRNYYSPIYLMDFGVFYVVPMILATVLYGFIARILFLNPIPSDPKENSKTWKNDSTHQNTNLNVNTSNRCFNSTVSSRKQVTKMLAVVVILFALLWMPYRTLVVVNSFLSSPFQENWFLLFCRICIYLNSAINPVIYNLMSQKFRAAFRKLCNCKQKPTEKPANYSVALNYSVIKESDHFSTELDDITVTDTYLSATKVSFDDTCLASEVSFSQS
# In short: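 Kinetic fluorescence assay of agonist-induced calcium release: overnight-plated TRHR cells, room-temperature fluo-8 loading, baseline then compound addition with per-second reads.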
# [9] = qHTS for Inhibitors of Cell Surface uPA Generation: Validation Assay (AID 493164);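 further: RAW 264.7 macrophage cells exposed to compound for 18 h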
# In short: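 Compounds are titrated over seven points (2.45 nM–38.3 uM final) onto pre-plated RAW 264.7 cells and incubated for 18 h. Retained intracellular ATP, measured with ATP-Lite, indicates blocked lethal factor entry.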
# [10] = biological target: Galactokinase (Homo sapiens) (UniProt P51570); test: qHTS Validation Assay for Inhibitors of Human Galactokinase (GALK) (AID 493189)
# In short: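 GALK (5 nM) with 35 uM ATP and 100 uM galactose in HEPES pH8.0, MgCl2, NaCl, DTT, BSA; 1 h at room temperature. Residual ATP read by Kinase-Glo Plus luminescence after 10 min.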
# [11] = Validation screen for small molecules that induce DNA re-replication in SW480 colon adenocarcinoma cells (AID 504364)
# In short: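 Hoechst-stained SW480 nuclei, imaged at 405 nm excitation after 48 hr compound exposure, were counted for elevated DNA content as the re-replication signal.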
# [12] = biological target: Phosphoglycerate kinase, glycosomal (Trypanosoma brucei brucei) (UniProt P07378); test: qHTS Validation Assay to Find Inhibitors of Phosphoglycerate Kinase (AID 504547)
# In short: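 Compounds are pinned into the substrate/PGK mixture, and GAPDH (100nM final) is added to start the reaction by producing 1,3-BPG. After 60 minutes at room temperature, Kinase-Glo Plus is added and luminescence is measured 10 minutes later.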
# [13] = biological target: phosphoglycerate mutase (Leishmania major) (UniProt Q4Q090); test: qHTS Validation Assay to Find Inhibitors of Phosphoglycerate Mutase (AID 504548); further: series mostly up to about 58 µM
# In short: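 Lm PGAM 1.25nM final; 100 mM TEA pH 7.6, 5 mM MgCl2, 0.01% Tween-20; 45 min RT; Kinase-GloPlus, 10 min; end-point luminescence. Enzyme-free wells as negative controls.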
# [14] = biological target: Ubiquitin carboxyl-terminal hydrolase 1 (Homo sapiens) (UniProt O94782); test: Inhibitors of USP1/UAF1: Pilot qHTS (AID 504865);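 further: rhodamine fluorescence freed from ubiquitin-rhodamine substrate followed over time; top concentration of the series differs between compounds; nearly all actives have a fitted effect of over 35% in size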
# In short: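 USP1/UAF1 complex (1nM) preincubated with compound 15 min at room temperature, then Ub-Rho substrate (150nM final) added. Fluorescence read kinetically at 480/540 nm, 6 reads every 60 seconds. Buffer: 50mM HEPES pH 7.8, 0.5mM EDTA, 0.1 mg/ml BSA, 1mM TCEP, 0.01% Tween-20.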
# [15] = biological target: ATPase family AAA domain-containing protein 5 (Homo sapiens) (UniProt Q96QE3); test: Validation screen for small molecules that inhibit ELG1-dependent DNA repair in human embryonic kidney (HEK293T) cells expressing luciferase-tagged ELG1 (AID 493107); further: nearly all actives have a fitted effect of over 70% in size; further: potency means the concentration at half of the fitted maximal effect
# Sequence of ATPase family AAA domain-containing protein 5 (Homo sapiens) (Q96QE3 whole entry, looked up, the tested form may be a part): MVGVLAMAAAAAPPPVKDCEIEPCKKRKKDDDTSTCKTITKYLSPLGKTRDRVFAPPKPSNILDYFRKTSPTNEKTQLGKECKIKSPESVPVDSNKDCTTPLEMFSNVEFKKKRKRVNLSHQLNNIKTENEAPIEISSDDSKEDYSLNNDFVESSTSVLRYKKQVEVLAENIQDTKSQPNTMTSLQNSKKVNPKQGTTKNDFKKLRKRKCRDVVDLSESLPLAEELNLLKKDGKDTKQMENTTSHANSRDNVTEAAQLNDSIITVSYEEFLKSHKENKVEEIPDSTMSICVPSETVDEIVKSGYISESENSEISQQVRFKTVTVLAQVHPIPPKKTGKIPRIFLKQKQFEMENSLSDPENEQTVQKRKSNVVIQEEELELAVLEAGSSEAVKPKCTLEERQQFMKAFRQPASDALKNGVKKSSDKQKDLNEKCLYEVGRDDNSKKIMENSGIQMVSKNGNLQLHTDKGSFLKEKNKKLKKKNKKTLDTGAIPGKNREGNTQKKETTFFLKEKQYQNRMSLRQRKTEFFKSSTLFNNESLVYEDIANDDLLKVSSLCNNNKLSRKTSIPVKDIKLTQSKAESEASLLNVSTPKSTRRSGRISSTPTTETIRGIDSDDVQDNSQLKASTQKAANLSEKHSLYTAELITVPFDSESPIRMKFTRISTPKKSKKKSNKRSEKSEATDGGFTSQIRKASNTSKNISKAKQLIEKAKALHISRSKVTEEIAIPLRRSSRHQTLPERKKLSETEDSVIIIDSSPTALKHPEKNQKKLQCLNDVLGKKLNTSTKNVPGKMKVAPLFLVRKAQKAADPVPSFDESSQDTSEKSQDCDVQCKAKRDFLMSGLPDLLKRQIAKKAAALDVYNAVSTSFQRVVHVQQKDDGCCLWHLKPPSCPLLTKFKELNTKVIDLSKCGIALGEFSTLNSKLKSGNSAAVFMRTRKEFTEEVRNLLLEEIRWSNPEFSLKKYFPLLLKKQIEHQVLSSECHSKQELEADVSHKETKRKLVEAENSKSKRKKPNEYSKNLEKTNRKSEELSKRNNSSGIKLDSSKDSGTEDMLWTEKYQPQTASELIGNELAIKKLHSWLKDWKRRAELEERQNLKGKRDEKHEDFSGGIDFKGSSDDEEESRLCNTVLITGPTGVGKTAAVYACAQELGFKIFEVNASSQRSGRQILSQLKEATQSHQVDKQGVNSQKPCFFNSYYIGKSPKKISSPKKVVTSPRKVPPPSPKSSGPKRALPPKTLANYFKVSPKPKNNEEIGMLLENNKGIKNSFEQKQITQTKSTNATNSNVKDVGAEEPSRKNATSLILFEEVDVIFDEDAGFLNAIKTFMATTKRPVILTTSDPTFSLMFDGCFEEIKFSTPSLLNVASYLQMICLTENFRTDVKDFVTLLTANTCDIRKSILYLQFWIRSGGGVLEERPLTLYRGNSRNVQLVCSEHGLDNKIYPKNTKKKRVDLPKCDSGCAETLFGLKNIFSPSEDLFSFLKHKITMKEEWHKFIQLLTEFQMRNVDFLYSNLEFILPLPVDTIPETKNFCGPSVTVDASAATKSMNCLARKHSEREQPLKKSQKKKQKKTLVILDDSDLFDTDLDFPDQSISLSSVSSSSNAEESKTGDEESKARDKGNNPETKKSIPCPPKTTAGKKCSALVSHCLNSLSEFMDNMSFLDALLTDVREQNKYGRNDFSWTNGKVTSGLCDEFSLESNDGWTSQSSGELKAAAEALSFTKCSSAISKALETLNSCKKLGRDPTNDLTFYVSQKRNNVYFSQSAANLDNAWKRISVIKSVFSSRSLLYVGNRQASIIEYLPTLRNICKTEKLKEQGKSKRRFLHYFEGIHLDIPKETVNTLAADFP
# In short: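 Compounds reducing 5-fluorouridine-driven ELG1-luciferase signal in HEK293T cells were scored; exposure lasted 16 hr at 37 °C with luminescence detected via ONE-Glo.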
# [16] = Nrf2 qHTS screen for inhibitors: Validation (AID 493153; active means well fitted inhibition curve with a large enough effect in the main read-out, with a control signal flat, not every such curve was filed as active); details: Potency: luciferase luminescence; viability change: measured here: cytotoxicity max response
# In short: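 In this counterscreened reporter format, each well gives two signals: CellTiter-Fluor fluorescence for cytotoxicity and ARE-luciferase luminescence for Nrf2 function. A549 ARE_Fluc cells in 5% FBS OPTI-MEM were exposed to compound titrations for 18-24 h.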
# [17] = biological target: Peptidyl-prolyl cis-trans isomerase NIMA-interacting 1 (Homo sapiens) (UniProt Q13526); test: qHTS Validation Assay to Find Inhibitors of Pin1 (AID 504536; active means well fitted inhibition curve with a large enough effect in the polarisation, with a control signal flat, not every such curve was filed as active; the % refers to the polarisation)
# Sequence of Peptidyl-prolyl cis-trans isomerase NIMA-interacting 1 (Homo sapiens) (Q13526 whole entry, looked up): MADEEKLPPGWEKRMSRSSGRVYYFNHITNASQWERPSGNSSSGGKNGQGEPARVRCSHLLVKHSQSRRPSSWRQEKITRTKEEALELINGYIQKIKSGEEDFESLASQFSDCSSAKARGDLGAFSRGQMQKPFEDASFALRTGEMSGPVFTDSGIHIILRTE
# In short: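 Fluorescence polarization competition: compounds (titration) displace HiFluor-488-labeled Pin1-1b peptide from Pin1 (0.3 uM final) in pH 7.5 HEPES buffer with DTT, 10 min at room temperature; %Activity normalized to no-enzyme wells, curves fitted.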
# [18] = biological target: ATP-dependent 6-phosphofructokinase (Trypanosoma brucei brucei) (UniProt O15648); test: qHTS Assay to Find Inhibitors of T. brucei phosphofructokinase: hit validation (AID 492961); further: series mostly up to about 51 µM
# Sequence of ATP-dependent 6-phosphofructokinase (Trypanosoma brucei brucei) (O15648 whole entry, looked up): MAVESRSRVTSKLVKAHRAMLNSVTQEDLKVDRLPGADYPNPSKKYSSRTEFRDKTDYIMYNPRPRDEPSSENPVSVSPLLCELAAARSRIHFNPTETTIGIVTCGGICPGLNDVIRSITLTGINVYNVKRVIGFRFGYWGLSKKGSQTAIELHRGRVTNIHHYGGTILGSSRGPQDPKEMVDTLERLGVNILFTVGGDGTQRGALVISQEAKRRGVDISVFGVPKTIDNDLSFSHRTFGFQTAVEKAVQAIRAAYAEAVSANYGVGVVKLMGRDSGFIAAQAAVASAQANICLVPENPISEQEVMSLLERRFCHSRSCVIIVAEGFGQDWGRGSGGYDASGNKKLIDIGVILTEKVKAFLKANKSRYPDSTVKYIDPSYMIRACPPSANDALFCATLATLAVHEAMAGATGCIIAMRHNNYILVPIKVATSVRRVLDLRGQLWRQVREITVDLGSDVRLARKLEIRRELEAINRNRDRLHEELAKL
# In short: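 Luminescence from ADP-Glo reports ADP generated as T. brucei PFK (1.25 nM) phosphorylates 0.5 mM fructose-6-phosphate using 0.1 mM ATP. Reactions ran 45 min at room temperature, pH 8.0.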
# [19] = Validation screen for small molecules that induce genotoxicity in human embryonic kidney (HEK293T) cells expressing luciferase-tagged ELG1 (AID 493106)
# In short: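 In this validation screen, increased ELG1-luciferase signal flags compounds causing genetic stress. HEK293T reporter cells are treated 16 hr (37 °C, 5% CO2), developed with ONE-Glo for 30 min at room temperature, and imaged on a CCD-based reader.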
Compound,Potency [1],outcome [2],outcome [3],outcome [4],Potency [5],Potency [6],Potency [7],activation [8],outcome [9],outcome [10],outcome [11],outcome [12],outcome [13],Potency [14],Potency [15],Potency [16],viability change [16] [%],outcome [17],outcome [18],Potency [19]
Nc1nc(N)c2nc(-c3ccccc3)c(N)nc2n1,inactive,inactive,inactive,inactive,inactive,inactive,inactive,-0.0625% (inactive),inactive,inactive,inactive,inactive,inactive,inactive,,,,,,
NC(Cc1ccc(Cl)cc1)C(=O)O (configuration not stated),inactive,inactive,inactive,inactive,,inactive,inactive,0.75% (inactive),inactive,inactive,inactive,inactive,inactive,inactive,inactive,inactive,-1.14,inactive,,
Cc1nnc(SCC2=C(C(=O)O)N3C(=O)[C@@H](NC(=O)Cn4cnnn4)[C@H]3SC2)s1,,inactive,inactive,inactive,,inactive,inactive,1.12% (inactive),inactive,inactive,inactive,inactive,inactive,inactive,inactive,inactive,-1.79,inactive,inactive,inactive
CNCCCN1c2ccccc2CCc2ccccc21,,inactive,,inactive,inactive,inactive,,,inactive,inactive,inactive,inactive,inactive,inactive,inactive,inactive,-3.92,inactive,inactive,inactive
COCC(=O)O[C@]1(CCN(C)CCCc2nc3ccccc3[nH]2)CCc2cc(F)ccc2[C@@H]1C(C)C,inactive,inactive,,inactive,,inactive,,7.31% (inactive),inactive,inactive,inactive,inactive,inactive,inactive,18.3 µM (active),,,inactive,inactive,inactive
Brc1c(NC2=NCCN2)ccc2nccnc12,inactive,inactive,,inactive,inactive,inactive,inactive,,inactive,inactive,inactive,inactive,inactive,inactive,inactive,inactive,-1.27,inactive,,inactive
